Data: PubChem BioAssay (NCATS)
“And” between values parts separate entries of the source, which are not always exact repeats. Equal values may be shown once. Results filed as inconclusive are left out. The source made the active and inactive calls. The call rests on the fitted dose curve; in most records, active means well fitted curve in the direction sought with a large enough effect; inconclusive means small, poorly fitted or top-dose-only effect, or another doubt; inactive means no such curve, though single readings can be large; an effect the other way counts as inactive or inconclusive.

Tests used:
[1] = Viability qHTS for spleen associated tyrosine kinase inhibitor (SYKi) naive MV4-11 cells (AID 1963823); further: nearly all actives have a fitted effect of over 40% in size
Outline: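 Luminescence from CellTiter-Glo, developed 10 min at room temperature, gave viability of MV4-11 cells never exposed to SYK inhibitor. Cells (500/well) had been incubated with compounds for 72 hr under standard culture conditions.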

[2] = Viability qHTS for spleen associated tyrosine kinase inhibitor (SYKi) drug resistant MV4-11 cells (AID 1963824); further: nearly all actives have a fitted effect of over 35% in size
Outline: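 SYK inhibitor-resistant MV4-11 AML cells, 500 per well, added to predispensed compounds and incubated 72 hr at 37 C, 5% CO2. Viability measured by CellTiter-Glo luminescence after 10 min at room temperature.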

[3] = Cellular viability qHTS for adrenocortical cancer (ACC) cell line SW-13 (AID 1963989); details: SW-13 ACC cells viability, CellTiter-Glo, 48 h; activity (max response): active compounds read low; further: nearly all actives have a fitted effect of over 65% in size;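 on activity (max response): cells grown in serum-free medium with ITS supplement; on the % scale 0 is the no-effect control and ±100 the full control effect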
Outline: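 Compound titrations (up to 46 uM final, in DMSO) were applied to SW-13 cells for 48 h at 37C/5% CO2. Reading used CellTiter-Glo after 20 min at room temperature; fitted curves yielded IC50 and efficacy.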

[4] = Cellular viability qHTS for adrenocortical cancer (ACC) cell line NCI-H295R (AID 1963990); further: nearly all actives have a fitted effect of over 60% in size
Outline: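 Readout: CellTiter-Glo luminescence, 20 min RT. Exposure: 48 h, 37C/5% CO2. Cells: NCI-H295R, ITS-DMEM serum-free. Range: up to 46 uM. Analysis: 4PL fit, IC50 plus efficacy.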
Potency means the concentration at half of the fitted maximal effect.

COc1ccc(S(=O)(=O)Nc2nnc(CC(C)C)s2)cc1
inactive: Potency [1] | Potency [2] | activity (max response) [3] -5.12% | Potency [4]

CCOc1ccc(NS(=O)(=O)c2ccc(N)cc2)nn1
inactive: Potency [1] | Potency [2] | activity (max response) [3] 7.51% | Potency [4]

CC(C)N(CCC(=O)c1ccc2ccccc2c1)Cc1ccccc1
active: Potency [1] 2.35 µM | Potency [2] 2.95 µM and 1.84 µM | Potency [4] 14.1 µM
inactive: activity (max response) [3] -18.6%

COc1ccc(N2C(=O)N(c3c(C)cccc3Cl)Cc3cnc(Nc4ccc(C5CCN(C)CC5)cc4OC)nc32)nc1
active: Potency [1] 0.934 µM | Potency [2] 1.48 µM | Potency [3] 2.24 µM | Potency [4] 17.8 µM

Nc1ccc(S(=O)(=O)c2ccc(N)cc2)cc1
inactive: Potency [1] | Potency [2] | activity (max response) [3] 8.46% | Potency [4]

COc1c(Nc2ncc(Cl)c(N[C@H]3[C@H](C(N)=O)[C@@H]4C=C[C@@H]3C4)n2)ccc2c1CCC(N1CCOCC1)CC2 (some centres not stated)
active: Potency [1] 0.13 µM | Potency [2] 0.366 µM | Potency [3] 15.8 µM | Potency [4] 7.94 µM

Cn1c(NC[C@@H](N)Cc2ccccc2)nc(-c2ccncc2)c(-c2ccc3ccccc3c2)c1=O
active: Potency [1] 7.42 µM | Potency [2] 6.61 µM | Potency [3] 28.2 µM | Potency [4] 31.6 µM

Cn1cc(-c2c[nH]c3ncnc(N4CCOCC4)c23)cn1
active: Potency [1] 13.2 µM | Potency [2] 14.8 µM
inactive: activity (max response) [3] 0.0559% | Potency [4]

O=C1Nc2nc(-c3c(O)cccc3OCC3CC3)cc([C@@H]3CCCNC3)c2CO1
active: Potency [1] 2.91 µM | Potency [2] 4.11 µM and 5.25 µM | Potency [3] 22.4 µM | Potency [4] 17.8 µM

C=C1C[C@@]2(O)O[C@@]3(C[C@H]2C(C)C)[C@@H](C)CC[C@@H]13
inactive: Potency [1] | Potency [2] | activity (max response) [3] 6.19% | Potency [4]

Cc1ccc(-c2ccccc2C#N)cc1
inactive: Potency [1] | Potency [2] | activity (max response) [3] 12.9% | Potency [4]

CC(C)(O)CC[C@@H](O)[C@](C)(O)[C@H]1CC[C@@]2(O)C3=CC(=O)[C@@H]4C[C@@H](O)[C@@H](O)C[C@]4(C)[C@H]3CC[C@]12C
inactive: Potency [1] | Potency [2] | activity (max response) [3] 9.11% | Potency [4]

CC[C@]12C=CCN3CC[C@@]4(c5cc([C@@]6(C(=O)OC)CC7C[C@@H](C(C)(F)F)CN(Cc8c6[nH]c6ccccc86)C7)c(OC)cc5N(C)[C@H]4[C@@](O)(C(=O)OC)[C@@H]1OC(C)=O)[C@@H]32 (some centres not stated)
active: Potency [1] 0.0934 µM | Potency [2] 0.105 µM | Potency [3] 0.282 µM | Potency [4] 0.708 µM

O=S(=O)(Nc1ccc(-c2cccnc2)c2cccnc12)c1cccc(C(F)(F)F)c1
active: Potency [1] 6.61 µM | Potency [2] 5.25 µM | Potency [3] 4.47 µM | Potency [4] 3.98 µM

C[C@@H](C(=O)Nc1ccc(Cl)cc1)C1CCC(c2ccnc3ccc(F)cc23)CC1 (some centres not stated)
active: Potency [1] 18.6 µM | Potency [2] 14.8 µM | Potency [3] 25.1 µM | Potency [4] 25.1 µM

O=C(O)CNC(=O)c1nc(Cl)c2ccccc2c1O
inactive: Potency [1] | Potency [2] | activity (max response) [3] 8.31% | Potency [4]

CO[C@@H](C)Cn1c(=O)n(C)c2cnc3ccc(-c4cncc(C(C)(C)O)c4)cc3c21
active: Potency [1] 0.082 µM | Potency [2] 0.332 µM | Potency [3] 3.55 µM | Potency [4] 0.891 µM

Cc1cc(C)cc(OCC2CNC(=O)O2)c1 (configuration not stated)
inactive: Potency [1] | Potency [2] | activity (max response) [3] 4.02% | Potency [4]

COc1cccc(OCCCN)c1-c1cc(Nc2cnc(C#N)cn2)n[nH]1
inactive: activity (max response) [3] -3.44% | Potency [4]
active: Potency [1] 14.6 nM and 5.9 nM | Potency [2] 0.0116 µM

O=C(CCl)Nc1cccc(NC2=NS(=O)(=O)c3ccccc32)c1
active: Potency [1] 2.63 µM | Potency [2] 2.63 µM | Potency [3] 8.91 µM | Potency [4] 3.16 µM

Cc1cc(OCc2nnc(SC3CCCC3)n2-c2cccnc2)ccc1-c1ccc(S(C)(=O)=O)cc1
inactive: activity (max response) [3] -6.15% | Potency [4]
active: Potency [1] 0.184 µM | Potency [2] 0.116 µM

Fc1ccc(-c2csc3ncnc(NCc4ccc5c(c4)OCO5)c23)cc1
active: Potency [1] 1.66 µM | Potency [2] 1.66 µM | Potency [3] 15.8 µM | Potency [4] 25.1 µM

N[C@@H]1CN(c2c(F)cc3c(=O)c(C(=O)O)cn([C@@H]4C[C@@H]4F)c3c2Cl)CC12CC2
inactive: Potency [1] | Potency [2] | activity (max response) [3] -10.4% | Potency [4]
